# Measurements: the supplement of paper PMC6555819
# Columns and labels:
# Assay in all cases: PBM binding z-score (relative to random genomic background probes); higher = stronger binding; sequences stand for … in GC…GCGATTGACAGCGTAGAATGAAGG
# [1] = tested on: FXR:RXRa (NR concentration 270 nM, RXRa partner concentration 90 nM)
# How it was run: (§1)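 Ligand-free nuclear receptor dimers were bound for 1 h to custom Agilent 4×180K protein-binding microarrays. Detection used antibodies against each partner (one per run). Binding z-scores rest on regression-normalized fluorescence, with random background probes as the reference.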
# [2] = tested on: LXRa:RXRa (NR concentration 270 nM, RXRa partner concentration 90 nM)
# How it was run: as §1
# [3] = tested on: LXRa homodimer (NR concentration 270 nM)
# How it was run: as §1
# [4] = tested on: LXRb:RXRa (NR concentration 270 nM, RXRa partner concentration 90 nM)
# How it was run: as §1
# [5] = tested on: LXRb homodimer (NR concentration 270 nM)
# How it was run: as §1
# [6] = tested on: PPARa:RXRa (NR concentration 270 nM, RXRa partner concentration 90 nM)
# How it was run: as §1
# [7] = tested on: PPARg:RXRa (NR concentration 180 nM, RXRa partner concentration 90 nM)
# How it was run: as §1
# [8] = tested on: PPARg:RXRa 270nM:90nM, anti-RXR (NR concentration 270 nM, RXRa partner concentration 90 nM)
# How it was run: as §1
# [9] = tested on: PPARg:RXRa 30nM:10nM, anti-RXR (NR concentration 30 nM, RXRa partner concentration 10 nM)
# How it was run: as §1
# [10] = tested on: PPARg:RXRa 90nM:30nM, anti-RXR (NR concentration 90 nM, RXRa partner concentration 30 nM)
# How it was run: as §1
# [11] = tested on: PPARg:RXRa DBDmut IVT, anti-RXR (DBD mutation: RXRa K156A/R161A, NR concentration 270 nM, RXRa partner concentration 90 nM)
# How it was run: as §1
# [12] = tested on: PPARg:RXRa IVT, anti-PPARg (NR concentration 270 nM, RXRa partner concentration 90 nM)
# How it was run: as §1
# [13] = tested on: PPARg DBDmut:RXRa IVT, anti-PPARg (DBD mutation: PPARg1 K132A/R137A, NR concentration 270 nM, RXRa partner concentration 90 nM)
# How it was run: as §1
# [14] = tested on: PPARg DBDmut IVT, anti-PPARg (DBD mutation: PPARg1 K132A/R137A, NR concentration 270 nM)
# How it was run: as §1
# [15] = tested on: PPARg homodimer (NR concentration 180 nM)
# How it was run: as §1
# [16] = tested on: PXR:RXRa (NR concentration 270 nM, RXRa partner concentration 90 nM)
# How it was run: as §1
# [17] = tested on: PXR homodimer (NR concentration 270 nM)
# How it was run: as §1
# [18] = tested on: RARa:RXR (NR concentration 270 nM, RXRa partner concentration 90 nM)
# How it was run: as §1
# [19] = tested on: RARa homodimer (NR concentration 270 nM)
# How it was run: as §1
# [20] = tested on: RARb:RXRa (NR concentration 270 nM, RXRa partner concentration 90 nM)
# How it was run: as §1
Sequence,PBM binding z-score [1],PBM binding z-score [2],PBM binding z-score [3],PBM binding z-score [4],PBM binding z-score [5],PBM binding z-score [6],PBM binding z-score [7],PBM binding z-score [8],PBM binding z-score [9],PBM binding z-score [10],PBM binding z-score [11],PBM binding z-score [12],PBM binding z-score [13],PBM binding z-score [14],PBM binding z-score [15],PBM binding z-score [16],PBM binding z-score [17],PBM binding z-score [18],PBM binding z-score [19],PBM binding z-score [20]
TCTTCTAGATCAATAGAGGTTAAGAAAGTGCGCT,0.907,3.4,0.664,1.92,0.831,1.9,0.156,2,3.32,2.76,2.16,1.48,1.87,0.999,0.764,3.02,0.423,1.8,0.413,0.98
TCTTGGAGATCAAGCAGGTTAAGAAAGCCTGAGT,0.463,0.405,-0.249,0.297,-0.658,1.09,-0.253,1.39,2.35,1.84,1.33,-0.158,-0.0417,-0.978,-0.522,0.538,0.0928,0.684,-0.244,0.272
ATCTCTAGGTAACAAGTTAAGTGAAAGAGAGGAC,0.803,0.557,0.231,0.236,0.69,1.55,2.23,3.1,1.59,2.7,3.26,2.85,1.87,1.54,0.926,0.289,0.574,0.842,0.894,0.723
ATCGAAAGGTAGAGGTGAGTATAGAGAAAGGGAA,0.781,0.589,0.209,0.313,0.482,0.942,1,0.958,0.813,0.82,-0.16,0.688,0.622,0.766,0.946,0.265,0.595,0.402,0.765,1.28
TCCGACAGGTGAAGGTAACTCAGGTACGCAGTCG,0.658,1.48,-0.467,0.558,-0.785,0.847,0.493,1.09,2.1,1.34,1.51,1.05,-0.595,-0.742,-0.0885,0.293,-0.308,0.63,-0.702,0.858
GCTGGGAGGACAAGGTCAGAGCTTTGTCCGTAGA,1.59,1.84,-0.27,1.45,-0.657,2.47,0.399,1.28,-0.497,0.699,0.282,0.836,-1.6,-1.38,1.02,1.89,-0.0131,2.62,-0.22,3.41
CCGACTGGGTCATAAGGTTACCATAAGCCAGCCC,2.99,3.47,-0.00526,2.23,-0.614,4.14,5.19,5.46,2.95,4.86,5.16,5.58,0.678,0.517,2.93,2.45,0.189,4.18,0.218,3.38
AATACAGGGTCATTGTAGGCCAGAGTACGCACAG,7.11,6.93,3.2,5.09,1.47,5.93,6.15,5.54,2.4,4.29,2.56,4.77,1.99,0.86,2.91,4.83,0.912,4.54,0.607,4.19
CGTCCTAGGTCAAAGGTCAGTGAAGAGATGACGG,7.08,5.88,2.24,5.52,0.881,6.8,11,9.26,9.03,10.2,4.39,5.93,0.538,0.49,3.9,6.08,0.262,7.96,1.07,5.64
TAGCCTAGGTCATTCCGGGGCCAGTATAGAAAGC,4.26,3.29,0.811,2.53,1.33,3.21,1.75,2.04,0.233,1.01,1.04,2.62,-0.235,0.258,0.924,2.65,-0.216,3.02,-0.809,3.74
ATATGTAGGTTACATCCGGGTCGTTCAGGCTATG,1.06,2.86,0.557,1.67,0.653,3.5,5.18,4.47,1.66,3.49,7.59,7.22,2.21,1.61,1.23,1.64,0.721,1.35,0.787,1.49
TAGCCTAGGTCATTCAGGGGACAGTATAGAAAGC,4.83,4.05,1.41,3.39,1.57,3.96,2.88,2.81,0.785,1.62,2.17,3.28,0.412,0.909,1.58,2.58,0.0541,3.72,0.228,4.09
AGAATGAGGTTATATGTAGATCAGGGAAGAAAGT,2.11,1.96,0.495,1.82,0.548,3.26,2.33,2.5,0.823,1.87,3.28,2.52,1.48,1.02,1.32,1.2,0.891,1.75,1.37,1.57
CGAACTGGGTCATTGACAGGACAGTGAATAGTAA,3.16,1.97,0.288,1.86,-0.438,4.39,6.77,5.84,2.72,5.44,7.7,7.88,1.06,1.35,0.71,1.41,0.347,2.18,0.276,2.92
